Measured values taken from PubChem BioAssay (Tox21).
Unmarked numbers belong to inactive results. Inconclusive results are not listed. A call without a number means that no potency is given here. Active and inactive are the calls of the source. Calls follow the shape of the dose curve; as a rule, active = well fitted curve in the direction sought with a large enough effect in the repeat runs; inconclusive = weak or mixed curves; inactive = no such curve, though single readings can be large; an effect the other way counts as inactive or inconclusive.

Experiments:
[1] = A CellTox Green Cytotoxicity Assay to monitor cytotoxicity in HEK293 cells - 40 hour (AID 1224871); also: nearly all actives have a fitted effect of over 45% in size
Procedure, shortened: (§1)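 Nonlytic real-time cytotoxicity: HEK293 + CellTox Green reagent plated, 5 h preincubation, pintool compound addition (23 nL in DMSO), 37 C for 40 h, fluorescence measured at successive time points.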

[2] = qHTS RealTime-Glo MT Cell Viability Assay in HepG2 cells - 8 hour (AID 1224873); also: nearly all actives have a fitted effect of over 55% in size
Procedure, shortened: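 HepG2 cells mixed with RealTime-Glo MT reagents (NanoLuc plus cell-permeant prosubstrate) were seeded at 600 cells/well, incubated 5 h at 37 C/5% CO2, then pinned with compounds in DMSO; nonlytic luminescence tracked viability during 40 h treatment.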

[3] = A CellTox Green Cytotoxicity Assay to monitor cytotoxicity in HEK293 cells - 24 hour (AID 1224875); also: series mostly up to about 77 µM; nearly all actives have a fitted effect of over 45% in size
Procedure, shortened: as §1

[4] = A CellTox Green Cytotoxicity Assay to monitor cytotoxicity in HepG2 cells - 16 hour (AID 1224876); also: nearly all actives have a fitted effect of over 45% in size
Procedure, shortened: (§2)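 Read-out is fluorescence of a cyanine dye excluded from live cells that stains DNA of dead HepG2 cells, with signal proportional to cytotoxicity. Plates were read at 0, 8, 16, 24, 32 and 40 h after compound addition.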

[5] = qHTS RealTime-Glo MT Cell Viability Assay in HepG2 cells - 32 hour (AID 1224877); also: nearly all actives have a fitted effect of over 55% in size
Procedure, shortened: (§3)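 Tox21 10K library screened in qHTS format on HepG2 cells carrying RealTime-Glo reagents. Compounds were added after a 5 h preincubation, and the luminescent signal from continuous culture was measured repeatedly during 40 h treatment.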

[6] = A CellTox Green Cytotoxicity Assay to monitor cytotoxicity in HepG2 cells - 24 hour (AID 1224878); also: nearly all actives have a fitted effect of over 45% in size; also: potency is read from the fitted curve at half-maximal effect
Procedure, shortened: as §2

[7] = qHTS RealTime-Glo MT Cell Viability Assay in HEK293 cells - 0 hour (AID 1224880)
Procedure, shortened: (§4)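 Cells were seeded together with NanoLuc luciferase and a prosubstrate that viable cells reduce to a luciferase substrate. After a 5 h incubation at 37 C/5% CO2, compounds were added and luminescence was measured repeatedly during 40 h of treatment.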

[8] = A CellTox Green Cytotoxicity Assay to monitor cytotoxicity in HEK293 cells - 32 hour (AID 1224881); also: nearly all actives have a fitted effect of over 40% in size
Procedure, shortened: as §1

[9] = A CellTox Green Cytotoxicity Assay to monitor cytotoxicity in HepG2 cells - 0 hour (AID 1224882); also: nearly all actives have a fitted effect of over 35% in size
Procedure, shortened: as §2

[10] = A CellTox Green Cytotoxicity Assay to monitor cytotoxicity in HEK293 cells - 8 hour (AID 1224884); also: nearly all actives have a fitted effect of over 35% in size
Procedure, shortened: as §1

[11] = qHTS RealTime-Glo MT Cell Viability Assay in HepG2 cells - 16 hour (AID 1224885); also: nearly all actives have a fitted effect of over 50% in size
Procedure, shortened: as §3

[12] = qHTS RealTime-Glo MT Cell Viability Assay in HEK293 cells - 8 hour (AID 1224887); also: nearly all actives have a fitted effect of over 50% in size; also: potency is read from the fitted curve at half-maximal effect
Procedure, shortened: as §4

[13] = A CellTox Green Cytotoxicity Assay to monitor cytotoxicity in HEK293 cells - 16 hour (AID 1224888); also: nearly all actives have a fitted effect of over 35% in size
Procedure, shortened: as §1

[14] = qHTS RealTime-Glo MT Cell Viability Assay in HEK293 cells - 16 hour (AID 1224872); also: nearly all actives have a fitted effect of over 50% in size; also: potency is read from the fitted curve at half-maximal effect
Procedure, shortened: (§5)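 Luminescence generated by NanoLuc from substrate produced by living HEK293 cells served as the viability signal. Each value reflects the reading at its stated time point during continuous 40 h compound exposure at 37 C.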

[15] = qHTS RealTime-Glo MT Cell Viability Assay in HEK293 cells - 40 hour (AID 1224874); settings: RealTime-Glo luminescence; max response: stronger effect = lower value; also: nearly all actives have a fitted effect of over 50% in size; also: potency is read from the fitted curve at half-maximal effect
Procedure, shortened: as §4

[16] = A CellTox Green Cytotoxicity Assay to monitor cytotoxicity in HepG2 cells - 40 hour (AID 1224879); also: nearly all actives have a fitted effect of over 40% in size; also: potency is read from the fitted curve at half-maximal effect
Procedure, shortened: as §2

[17] = A CellTox Green Cytotoxicity Assay to monitor cytotoxicity in HepG2 cells - 32 hour (AID 1224883); also: nearly all actives have a fitted effect of over 50% in size; also: potency is read from the fitted curve at half-maximal effect
Procedure, shortened: as §2

[18] = qHTS RealTime-Glo MT Cell Viability Assay in HEK293 cells - 24 hour (AID 1224886); also: nearly all actives have a fitted effect of over 50% in size; also: potency is read from the fitted curve at half-maximal effect
Procedure, shortened: as §5

[19] = qHTS RealTime-Glo MT Cell Viability Assay in HepG2 cells - 0 hour (AID 1224889); also: nearly all actives have a fitted effect of over 50% in size
Procedure, shortened: as §3

[20] = A CellTox Green Cytotoxicity Assay to monitor cytotoxicity in HepG2 cells - 8 hour (AID 1224890); also: nearly all actives have a fitted effect of over 45% in size
Procedure, shortened: as §2

CC1COC2(c3ccccc3Cl)c3cc(Cl)ccc3NC(=O)CN12 (centres undefined)
Potency [1]: inactive
Potency [2]: inactive
Potency [3]: inactive
Potency [4]: inactive
Potency [5]: inactive
Potency [6]: inactive
outcome [7]: inactive
Potency [8]: inactive
outcome [9]: inactive
Potency [10]: inactive
Potency [11]: inactive
Potency [12]: inactive
Potency [13]: inactive

C[N+](=O)[O-]
Potency [14]: inactive
Potency [2]: inactive
max response [15]: 18.3%
Potency [3]: inactive
Potency [4]: inactive
Potency [6]: inactive
Potency [16]: inactive
outcome [7]: inactive
Potency [8]: inactive
outcome [9]: inactive
Potency [17]: inactive
Potency [10]: inactive
Potency [11]: inactive
Potency [18]: inactive
Potency [12]: inactive
Potency [13]: inactive
Potency [19]: inactive
Potency [20]: inactive

CC(C)NCC(O)c1ccc(N)c(C#N)c1 (centres undefined)
Potency [14]: inactive
Potency [2]: inactive
max response [15]: 2.86%
Potency [3]: inactive
Potency [4]: inactive
Potency [5]: inactive
Potency [6]: inactive
Potency [16]: inactive
outcome [7]: inactive
Potency [8]: inactive
outcome [9]: inactive
Potency [17]: inactive
Potency [10]: inactive
Potency [11]: inactive
Potency [18]: inactive
Potency [12]: inactive
Potency [13]: inactive
Potency [19]: inactive
Potency [20]: inactive

Nc1ccccc1Cl
Potency [14]: inactive
Potency [2]: inactive
max response [15]: 15.7%
Potency [3]: inactive
Potency [4]: inactive
Potency [5]: inactive
Potency [6]: inactive
Potency [16]: inactive
outcome [7]: inactive
Potency [8]: inactive
outcome [9]: inactive
Potency [17]: inactive
Potency [11]: inactive
Potency [18]: inactive
Potency [12]: inactive
Potency [13]: inactive
Potency [19]: inactive

C[C@]12CC[C@H]3[C@@H](CC=C4C[C@@H](O)CC[C@@]43C)[C@@H]1CC[C@@H]2O
Potency [14]: inactive
Potency [2]: inactive
max response [15]: 8.6%
Potency [3]: inactive
Potency [4]: inactive
Potency [5]: inactive
Potency [6]: inactive
Potency [16]: inactive
outcome [7]: inactive
Potency [8]: inactive
Potency [17]: inactive
Potency [10]: inactive
Potency [11]: inactive
Potency [18]: inactive
Potency [12]: inactive
Potency [13]: inactive
Potency [19]: inactive
Potency [20]: inactive

CCOP(=S)(OCC)Oc1ncn(-c2ccccc2)n1
Potency [1]: inactive
Potency [2]: inactive
Potency [3]: inactive
Potency [4]: inactive
Potency [6]: inactive
Potency [16]: inactive
outcome [7]: inactive
Potency [8]: inactive
outcome [9]: inactive
Potency [17]: inactive
Potency [10]: inactive
Potency [11]: inactive
Potency [18]: inactive
Potency [12]: inactive
Potency [13]: inactive
Potency [20]: inactive

Cc1ccccc1CO[C@@H]1C[C@@]2(C(C)C)CC[C@]1(C)O2
Potency [14]: inactive
Potency [2]: inactive
max response [15]: -15.4%
Potency [4]: inactive
Potency [5]: inactive
Potency [6]: inactive
Potency [16]: inactive
outcome [7]: inactive
outcome [9]: inactive
Potency [17]: inactive
Potency [11]: inactive
Potency [12]: inactive
Potency [13]: inactive
Potency [19]: inactive
Potency [20]: inactive

O=[N+]([O-])c1ccc2c3c(cccc13)CC2
Potency [14]: inactive
Potency [2]: inactive
max response [15]: 1.98%
Potency [3]: inactive
Potency [4]: inactive
Potency [5]: inactive
Potency [6]: inactive
Potency [16]: inactive
outcome [7]: inactive
Potency [8]: inactive
outcome [9]: inactive
Potency [17]: inactive
Potency [10]: inactive
Potency [11]: inactive
Potency [18]: inactive
Potency [12]: inactive
Potency [13]: inactive
Potency [19]: inactive
Potency [20]: inactive

CCOP(=S)(OCC)Oc1nc(Cl)n(C(C)C)n1
Potency [14]: inactive
Potency [2]: inactive
max response [15]: 3.99%
Potency [3]: inactive
Potency [4]: inactive
Potency [5]: inactive
Potency [6]: inactive
Potency [16]: inactive
outcome [7]: inactive
Potency [8]: inactive
outcome [9]: inactive
Potency [17]: inactive
Potency [10]: inactive
Potency [11]: inactive
Potency [18]: inactive
Potency [12]: inactive
Potency [13]: inactive
Potency [20]: inactive

COc1cc(OC)nc(NC(=O)NS(=O)(=O)c2ncccc2OCC(F)(F)F)n1
Potency [1]: inactive
Potency [2]: inactive
Potency [3]: inactive
Potency [4]: inactive
Potency [5]: inactive
Potency [6]: inactive
Potency [16]: inactive
outcome [7]: inactive
Potency [8]: inactive
outcome [9]: inactive
Potency [17]: inactive
Potency [11]: inactive
Potency [18]: inactive
Potency [12]: inactive
Potency [13]: inactive
Potency [19]: inactive
Potency [20]: inactive

C=CCC1=C(C)[C@@H](OC(=O)[C@@H]2[C@@H](C=C(C)C)C2(C)C)CC1=O
Potency [14]: 11 µM (active)
Potency [2]: inactive
Potency [15]: 21.9 µM (active)
Potency [4]: inactive
Potency [5]: inactive
Potency [6]: 49 µM (active)
Potency [16]: 49 µM (active)
outcome [7]: inactive
outcome [9]: inactive
Potency [17]: 49 µM (active)
Potency [10]: inactive
Potency [18]: 12.3 µM (active)
Potency [12]: 6.92 µM (active)
Potency [13]: inactive

CCCCOC(=O)c1ccccc1C(=O)O
Potency [14]: inactive
Potency [2]: inactive
max response [15]: 1.78%
Potency [3]: inactive
Potency [4]: inactive
Potency [5]: inactive
Potency [6]: inactive
Potency [16]: inactive
outcome [7]: inactive
Potency [8]: inactive
outcome [9]: inactive
Potency [17]: inactive
Potency [10]: inactive
Potency [11]: inactive
Potency [18]: inactive
Potency [12]: inactive
Potency [19]: inactive
Potency [20]: inactive

c1ccc(N2CCNCC2)cc1
Potency [1]: inactive
max response [15]: 16.9%
Potency [3]: inactive
Potency [4]: inactive
Potency [5]: inactive
Potency [6]: inactive
Potency [16]: inactive
outcome [7]: inactive
Potency [8]: inactive
Potency [17]: inactive
Potency [10]: inactive
Potency [11]: inactive
Potency [18]: inactive
Potency [12]: inactive
Potency [13]: inactive
Potency [20]: inactive

CCS(=O)(=O)CCSP(=O)(OC)OC
Potency [14]: inactive
Potency [2]: inactive
Potency [3]: inactive
Potency [4]: inactive
Potency [5]: inactive
Potency [6]: inactive
Potency [16]: inactive
outcome [7]: inactive
Potency [8]: inactive
outcome [9]: inactive
Potency [17]: inactive
Potency [10]: inactive
Potency [11]: inactive
Potency [18]: inactive
Potency [12]: inactive
Potency [13]: inactive
Potency [19]: inactive

CN1C[C@@H](NS(=O)(=O)N(C)C)C[C@@H]2c3cccc4c3c(cn4C)C[C@H]21
Potency [14]: inactive
Potency [2]: inactive
max response [15]: -20.7%
Potency [3]: inactive
Potency [4]: inactive
Potency [5]: inactive
Potency [6]: inactive
Potency [16]: inactive
outcome [7]: inactive
Potency [8]: inactive
outcome [9]: inactive
Potency [17]: inactive
Potency [10]: inactive
Potency [11]: inactive
Potency [18]: inactive
Potency [12]: inactive
Potency [13]: inactive
Potency [19]: inactive
Potency [20]: inactive

CN1CCC(O)(c2ccc(F)cc2)C(C(=O)c2ccc(F)cc2)C1 (centres undefined)
Potency [14]: inactive
Potency [2]: inactive
max response [15]: -17.3%
Potency [3]: inactive
outcome [7]: inactive
Potency [11]: inactive
Potency [18]: inactive
Potency [12]: inactive
Potency [13]: inactive
Potency [19]: inactive
